Hit rate of the full screen: of about 110,000 compounds, about 40 (0.04%) were called active. Another 22% or so got no clear call; they are omitted. For the sample, actives were picked, then their nearest neighbours and some compounds at random. Values without a mark were called inactive. Calls follow the shape of the dose curve; as a rule, active = well fitted curve in the direction sought with a large enough effect in the signal ratio (not every such curve was filed as active); inconclusive = small, poorly fitted or top-dose-only effect, or a change in a side signal; inactive = flat fitted curve, though single readings scatter; the % refers to the signal ratio.
experiment: IkB Signaling; conditions: ABC-DLBCL IkBa-CBG/CBR dual luciferase ratio, 4 h; series mostly up to 57.1 µM; IkBa stabilization activation: at the top concentration;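 as to IkBa stabilization activation: 0% = basal untreated cells and 100% = reference inhibitor full response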
Text: NIH Molecular Libraries Screening Centers Network [MLSCN]
NIH Chemical Genomics Center [NCGC]
Nuclear factor kappa-B (NF-kappa-B) plays an important role in normal B cell development and survival. Diffuse large B cell lymphoma (DLBCL) is the most commonly observed type of non-Hodgkin's lymphoma. Gene expression analysis has identified an activated B cell-like subtype of DLBCL (ABC-DLBCL) which expresses known NF-kappa-B target genes. […] However, targets upstream of IKK have been largely unexplored and so nodes upstream of IKK in the NF-kappa-B pathway remain untested due to the lack of chemical probes.
A cell-sensor assay for I-kappa-B-alpha stabilization was developed with NIH investigator Dr. R. Eric Davis in Dr. Louis M. Staudt's laboratory. The assay uses green (CBG68) and red (CBR) emitting beetle luciferases [Chroma-Glo(TM) developed by Promega Corp.] where the green luciferase is fused to I-kappa-B-alpha and the red luciferase is present in its native state. Both luciferase genes are stably present in the OCI-Ly3 human ABC DLBCL cell line, but their expression is under the control of tetracycline-inducible promoters. Following the addition of doxycycline to induce expression of the luciferases, the green luminescence in control cultures rises only slowly because the CBG fusion partner I-kappa-B-alpha is targeted by IKK activity for rapid degradation. In contrast, green luminescence rises rapidly in the presence of proteasome inhibitors or IKK inhibitors. The rise in red luminescence of CBR is not affected by proteasome or IKK inhibitors, and serves as normalization for cell number and nonspecific effects. Compounds were screened as a concentration-titration series that ranged from 57 uM to 0.7 nM.
NCGC Assay Protocol Summary:
Cells were seeded in 1536-well plates at 5000 cells/3ul in IMDM medium containing 0.5% FBS, w/o phenol red, L-glutamine, 25 mM HEPES, 3 mg/ml sodium bicarbonate. After centrifugation for 1 min. at 1000 rpm, 23 nl of compounds or DMSO were delivered to each well using a pin tool. Then 1ul 80ng/ml doxycycline was dispensed into white solid 1536-well plates and the plates were incubated at 37C/5% C02 in a cell incubator for 4 hrs. Then 4 ul Chroma-Glo luminescent substrate mix (Promega) was added to each well. The plate was incubated at R.T. for 10-15 min. The plates were measured on a ViewLux plate reader for green luminescence (540/20 nm filter) and red luminescence (618/8 nm filter). The green and red luminescent signals were corrected for red and green luminescence filter overlap using previously determined filter calibration constants (determined using the procedure outlined in the Promega Technical Manual). The %Activity was determined from the ratio of corrected green/red luminescent values. Green luminescent and ratio %Activity was determined by normalizing to the difference in signal between basal cells (0% Activity) and cells incubated with 10 uM of the proteasome inhibitor MG-132 (100% Activity). Red luminescent %Activity was normalized to the difference between red luminesence in basal cells (0%Activity) and zero luminescence (-100% Activity).
Concentration-response curves were fitted to the signals arising from the green luminescence (I-kappa-B-alpha-luciferase fusion; IkB-luc) and the red luminescence (unfused luciferase; luc) as well as the calculated ratio. The concentration-effect curves were then classified based on curve quality (r2), response magnitude and degree of measured activity. Compounds were then categorized based on their concentration-response curves for all three datasets (Ikb-luc, luc and ratio).
Keywords: IKK, I-kappa-B, IkB, IkBa, cytotoxicity, luminescence, MLSMR, MLSCN, NIH Roadmap, qHTS, NCGC
Potency is read from the fitted curve at half-maximal effect.

Structure (SMILES)	IkBa stabilization activation [%]	Potency
CN1C(=O)c2[nH]nc(-c3ccc(F)cc3)c2C1c1ccccn1 (centres undefined)	2.45	
Cc1cc(OC(C)C(=O)Nc2sc3c(c2C(N)=O)CCCC3)ccc1Cl (centres undefined)	-3.34	
Cc1ccc(-c2cnc(C3CC3)o2)cc1S(=O)(=O)Nc1cccc(C)c1C	-1.63	
CCCC(=O)N1CCN(c2nc3c(OC)ccc(C)c3s2)CC1	-4.62	
CCOc1cc(CNC(=O)c2sc3ncnc(N(C)C4CCCCC4)c3c2C)ccc1OC	-1.17	
Cc1ccc(NC(=O)c2oc3ccccc3c2NC(=O)Cc2cccs2)cc1	0.174	
Cc1cc2oc(C(=O)N(Cc3ccc(Cl)cc3)Cc3ccco3)c(C)c2cc1Cl	-1.24	
O=c1cc(-c2ccccc2)n2c(SCc3ccccc3)nnc2[nH]1	49.6	
O=C1C(c2[nH]c3ccccc3c2O)=Nc2ccccc21		2.51 µM (active)
Cc1cc(C)cc(NS(=O)(=O)c2ccc(-c3cc(C)no3)s2)c1	2.64	
COc1cc(NC(=O)C2=CC(c3ccco3)=NS(=O)(=O)N2C)cc(OC)c1OC	1.1	
COc1ccccc1-c1noc(-c2ccc(NCc3ccccc3)c([N+](=O)[O-])c2)n1	-0.999	
Cc1ccc(Cl)cc1NC(=O)C(C)n1nnc2sc(-c3ccccc3)cc2c1=O (centres undefined)	-1.77	
CCN(CC)c1ccc(NS(=O)(=O)c2cc(-c3cc(C)no3)ccc2C)c(C)c1	0.135	
CCOc1ccc(NC(=O)CCC(=O)N2CC(C)Oc3ccc(C)cc32)cc1 (centres undefined)	0.778	
CN(C)CCN(Cc1ccccc1)S(=O)(=O)c1csc(C(N)=O)c1	-0.756	
CC(C)c1ccc(NC(=O)Cn2c3ncccc3c(=O)n2-c2ccccc2)cc1	-1.21	
COc1ccc(N2CCN(C(=O)c3ccc4c(Cl)c5c(nc4c3)CCCC5)CC2)cc1	0.102	
CCCSc1nc2sc3c(c2c(=O)n1-c1cccc(Br)c1)CC(C)(C)OC3	1.69	
COC(=O)c1ccccc1NC(=O)c1cnn(-c2ccc(F)cc2)c1-n1cccc1	27.9	
Cc1cccc(-n2c(SCC(N)=O)nc3c(oc4ccccc43)c2=O)c1	-0.917	
Cc1cccc(NC(=O)Cn2c(C(F)(F)F)nc3ccccc32)c1C	2.61	
Cc1cccc(CSc2ccc(-c3cccs3)nn2)c1	-2.49	
COc1cccc(NC(=O)CN2C(=O)c3ccccc3Sc3ncccc32)c1	4.99	
Cc1ccc(CNC(=O)CCC(=O)N2Cc3ccccc3Oc3ncccc32)cc1	2.77	

Structure (SMILES)	IkBa stabilization activation [%]	Potency
COc1ccc(CCNC(=O)Cn2c(=O)cc(C(F)(F)F)c3c(C)nn(C)c32)c(OC)c1	0.371	
Cc1ccccc1CNC(=O)CCCn1nc(C)c2sc3ccccc3c2c1=O	-0.00104	
CCOc1ccc2nc(N3CCCC(C(=O)Nc4cc(C)ccc4C)C3)sc2c1 (centres undefined)	-0.374	
CCS(=O)(=O)c1nc(S(=O)(=O)c2ccc(C)cc2)c(NCc2ccc(Cl)cc2)s1	0.738	
Cc1ccc(CNC(=O)CSC2=Nc3ccccc3C3=NC(C)C(=O)N23)cc1 (centres undefined)	0.839	
CCCNC(=O)c1ccc2c(c1)ncn2-c1ccc(C)cc1C	-5.53	
COc1ccc(C2NC(=O)N(C)C3=C2C(=O)N(c2ccc(C(=O)O)cc2)C3)cc1 (centres undefined)	-0.8	
Cc1cc2c(cc1S(=O)(=O)CCC(=O)Nc1ccc(OC(F)(F)F)cc1)OCC(=O)N2	6.21	
CCc1nn(CCCC(=O)NC(C)c2ccccc2)c(=O)c2cc3occc3n12 (centres undefined)	0.87	
CCCOc1ccc(CNC(=O)C2CCN(c3nn4c(=O)cc(C)nc4s3)CC2)cc1	-0.122	
CC1=C(c2ccc(C)c(C)c2)S(=O)(=O)NC1=NCc1ccccc1Cl	1.34	
COc1ccc(-c2onc(C)c2C)cc1S(=O)(=O)NCc1cccs1	-1.8	
Cc1nc2nc(SCC(=O)N(Cc3ccccc3)C(C)C)nn2c(C)c1Cc1ccccc1Cl	3.24	
COc1cc(C)ccc1OCCSc1nc2ccc(NC(=O)c3ccc(C)cc3)cc2s1	0.344	
CCOC(=O)c1sc(NC(=O)/C=C/c2ccc(C(C)C)cc2)c(C(=O)OCC)c1C	-4.34	
COc1ccc(Cl)cc1NC(=O)CSc1nc2ccccc2c2nc(-c3ccccc3)nn12	0.00394	
Cc1ccc(-c2nn(CCC(=O)Nc3ccc(OC(F)(F)F)cc3)c(=O)c3ccccc23)cc1	-1.64	
CCOc1ccc(N(CC)S(=O)(=O)N2CCCC(C(=O)NCc3ccc(Cl)cc3)C2)cc1 (centres undefined)	0.399	
COCCNC(=O)c1cc(-c2cccc(Cl)c2)on1	68.5	
Cc1cccc(Nc2cc(C)nc(-n3nc(C)cc3C)n2)c1	-1.06	
COc1ccc(C2C(=O)N(C3CCCCC3)CC(=O)N2Cc2ccccc2Cl)cc1OC (centres undefined)	-0.663	
CCOc1ccccc1NC(=O)Cn1c(=O)n(Cc2ccco2)c(=O)c2sc3ccccc3c21	4.55	
COc1ccc(NC(=O)C2CCCN(S(=O)(=O)c3cccc4nonc34)C2)cc1Cl (centres undefined)	1.73	
COc1ccc(-c2nn3c(-c4ccc(OC)cc4)nnc3c3ccccc23)cc1	-0.528	
